Source: PubChem BioAssay AID1778 (Sanford-Burnham Center for Chemical Genomics, 2009)
About 260 (0.09%) of roughly 290,000 compounds were called active. For the sample, actives were picked, then their nearest neighbours and some compounds at random. Measured potencies and affinities stand elsewhere. A number with no mark means an inactive call. Cut-off read from the data, not from the text of the source: active = inhibition above about 50%; inactive = the rest.

Target: Kappa-type opioid receptor (Homo sapiens) (UniProt P41145)
Test: kappa opioid receptor blockers – cell-based, luminescence, uHTS (AID 1778)
Settings: KOR beta-arrestin recruitment, antagonist mode, active compounds read high; at 10 µM unless noted

Kappa-type opioid receptor (Homo sapiens), sequence (P41145 whole entry, looked up): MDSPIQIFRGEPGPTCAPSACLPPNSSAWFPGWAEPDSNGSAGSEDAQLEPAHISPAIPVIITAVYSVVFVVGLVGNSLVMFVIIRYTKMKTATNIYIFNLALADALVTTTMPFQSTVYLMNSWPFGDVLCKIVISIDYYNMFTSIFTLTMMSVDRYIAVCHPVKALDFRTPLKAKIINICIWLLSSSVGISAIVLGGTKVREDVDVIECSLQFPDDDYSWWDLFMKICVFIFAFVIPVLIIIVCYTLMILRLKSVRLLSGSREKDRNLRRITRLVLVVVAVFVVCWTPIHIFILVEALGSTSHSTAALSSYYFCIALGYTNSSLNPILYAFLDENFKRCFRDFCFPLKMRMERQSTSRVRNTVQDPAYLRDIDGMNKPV

Row | Structure (SMILES) | inhibition
1 | Cc1cccnc1Nc1nc(-c2ccc(O)cc2)cs1 | 17.8%
2 | CSc1ccc(NC(=O)N2CC=C(n3c(=O)[nH]c4ccccc43)CC2)cc1 | 90.6% (active)
3 | CCCCCn1c(SCCCC)nc2c1c(=O)[nH]c(=O)n2C | -43.8%
4 | Oc1ccc2ccccc2c1N=Nc1ccccc1F | 37.6%
5 | COc1cc(/C=C/c2ccc3cccc(O)c3n2)cc(OC)c1OC | -5.8%
6 | O=C1C(Cl)=C(Nc2ccc3cn[nH]c3c2)C(=O)c2ccccc21 | 76.4% (active)
7 | CCc1nn(CC(=O)NCCCN(C)Cc2ccccc2)c(=O)c2cc3sc(C)cc3n12 | 1.9%
8 | O=C1C(=O)N(CCCn2ccnc2)C(c2ccc(Br)cc2)/C1=C(\O)c1ccc2c(c1)OCCO2 (stereo not drawn) | -11.2%
9 | O=Nc1ccc(O)c2ncccc12 | 7.2%
10 | CN(NC(=O)COc1ccccc1)c1ccccc1 | 5.9%
11 | CCN(CC)C(=O)Sc1cccc2cccnc12 | 19.2%
12 | O=C(O)CC1(CC(=O)Nc2ccc(C(F)(F)F)cc2)CCCC1 | -5.5%
13 | Cc1ccc(C(=O)Nc2nnc(-c3ccco3)o2)cc1C | 40.8%
14 | CCCCN(CCCNC(=O)C1CCN(S(=O)(=O)CC)CC1)c1ccccc1 | 23.2%
15 | C/C(=N/NC(=O)c1ccccn1)c1ccncc1 | -12.4%
16 | CCN(c1ccccc1)S(=O)(=O)c1ccc(NC(=O)c2nc(S(C)(=O)=O)ncc2Cl)cc1 | 38.4%
17 | O=C(Nc1cccnc1)c1ccccc1Cl | 21.5% [at 20 µM]
18 | COc1ccc(CN(C(=O)/C=C/C(=O)c2ccc(OC)cc2O)C(C(=O)NC2CCCCC2)c2ccncc2)cc1 (stereo not drawn) | 8.2%
19 | Oc1c(I)cc(I)c2cccnc12 | -35.5%
20 | O=C1/C(=C/c2ccco2)SC(=S)N1c1cccnc1 | -2.4%
21 | COc1cc(NS(=O)(=O)c2cn(C)cn2)cc(OC)c1 | -11.4%
22 | Cc1ccc(C)c(NC(=S)NC(NC(=O)OCc2ccccc2)C(Cl)(Cl)Cl)c1 (stereo not drawn) | -2%
23 | CCS(=O)(=O)c1ccc(OC)c(N=Nc2ccc(O)c3ncccc23)c1 | 1.8%
24 | CC(=O)/C(=N\Nc1cccc(Cl)c1)Sc1cccc2cccnc12 | 9.1%

Row | Structure (SMILES) | inhibition
25 | NC(=S)N=Nc1c(O)[nH]c2ccccc12 | 18.5%
26 | O=C(NCc1ccccc1)c1c(Cl)nc(Cl)c(Cl)c1Cl | 58.5% (active)
27 | CC1Oc2ccccc2C=C1/C=N/NC(=O)c1ccncc1 (stereo not drawn) | 22.3%
28 | Cc1ccccc1CN(C)C(=O)CNC(=O)c1ccc2ccccc2c1 | -14.6%
29 | C#CCOCCOCCOCCNc1nc(N2CCN(C(=O)[C@H](C)n3cc(CCCN=C(N)N)nn3)CC2)nc(N2CCN(C(=O)[C@H](CCCCN)n3cc(CCCC)nn3)CC2)n1 | -17.1%
30 | Cc1nc(-c2noc(-c3ccc(Cl)cc3)n2)c(C(F)(F)F)o1 | 31.9%
31 | COc1ccc(C(=O)NC2CC3CCCC(C2)N3Cc2ccccc2)cc1 (stereo not drawn) | 26.9%
32 | COc1ccccc1N1CCN(Cc2cc3c(cc2Br)OCCO3)CC1 | -44.1%
33 | COc1ccc(NS(=O)(=O)c2cc(NC(=O)c3cccnc3Cl)ccc2N2CCCC2)cc1 | 37.4%
34 | Cc1ccc(NC(=O)Cn2cc(S(=O)(=O)c3ccc(F)cc3)c(=O)c3cc(F)ccc32)cc1 | -36.8%
35 | CN(C)c1cc(Nc2ccc(O)cc2)c([N+](=O)[O-])c2nonc12 | 40.9%
36 | CC1SCC(NC(=O)c2cccc(Cl)c2)CS1 (stereo not drawn) | -29.1%
37 | Cc1nc2cncc(Br)c2n1C | -11.9%
38 | O=C(CSc1nnc2c(Cl)cc(C(F)(F)F)cn12)N(Cc1ccccc1)Cc1ccccc1 | 1%
39 | COc1cccc(CN2CCN(C(=O)c3oc4c(F)cccc4c3C)CC2=O)c1 | -26.9% [at 20 µM]
40 | CCOC(=O)C(C(=O)OCC)c1cc(Br)c2noc3c2c1C(=O)c1ccccc1-3 | 68.5% (active)
41 | Cc1[nH][nH]c(=O)c1C(c1c(C)[nH][nH]c1=O)c1cn(Cc2ccc(F)cc2)c2ccccc12 | 53.6% (active)
42 | Cc1ccc(-c2cc(C(=O)Nc3cc(C)ccc3C)[nH]n2)c(O)c1 | 9.1%
43 | CCC(C)(C)NC(=O)C1CCN(c2nc(OC)nc(OC)n2)CC1 | -16.1%
44 | Cc1ccc(NC(=O)CCCCCN2C(=O)[C@@H]3Cc4ccccc4CN3C2=O)c(C)c1 | 26.6%
45 | N#CC1=C(N)Oc2n[nH]c(-c3ccccc3)c2C1c1cccc(OC(=O)N2CCOCC2)c1 (stereo not drawn) | 15.5%
46 | NNC(=O)c1ccc(CSc2cccc3cccnc23)cc1 | -21.6%
47 | CC1(C)CNC(=O)CC(C)(C)N1O | 8.7%
48 | CCc1ccc(N(CC(=O)NC)S(C)(=O)=O)cc1 | 9.3%
